# Inconclusive results are not listed. Activity calls are given as the source filed them. Rule for the calls, unless noted: active = hit-call score of the fitted dose curve at least 0.9, where 1 is the maximum; inactive = score below 0.9.
# How the values were obtained:
# [1] = test system: Brachyury (BRA) Protein Expression, TBXT (gene 6862); assay: CCTE_Deisenroth_DEVTOX-GLR_Endo_BRA: CCTE's DevTox GLR-Endo Assay Evaluation of Brachyury (BRA) Protein Expression, Deisenroth Lab (AID 2284417)
# Procedure: CCTE_Deisenroth_DEVTOX-GLR_Endo assay is a cell-based, multiplex-readout assay that uses RUES2-GLR, a human pluripotent cell line, with measurements taken at 48 hours after chemical dosing in a 384-well microplateCCTE_Deisenroth_DEVTOX-GLR_Endo_BRA is 1 of 4 assay components calculated from the CCTE_Deisenroth_DEVTOX-GLR_Endo assay and it measures the percentage of cells in an mesoderm state. Using a type of inducible fluorescent protein reporter, gain-of-signal activity can be used to understand changes in gene expression with fluorescent microscopy. The percentage of BRA+ cells are determined by calculating the number of BRA+ cells divided by the cell count. To generalize the intended target to other relatable targets, this assay component is annotated to the transcription factor intended target family, where the subfamily is T-box protein.Data from the assay component CCTE_Deisenroth_DEVTOX-GLR_Endo_BRA was analyzed as 1 assay endpoint. The endpoint is the percent BRA+ cell population minus the 0.2% DMSO control in the CCTE_Deisenroth_DEVTOX-GLR_Endo assay. Furthermore, this assay endpoint can be referred to as a secondary readout, because this assay has produced multiple assay endpoints where this one serves as a measure of mesoderm differentiation.
# (§1) All assay protocols are aligned to the DevTox GLR-Endo assay workflow. Cells are seeded into 384-well microplates for 24 hours prior to initiating differentiation in defined media for a total duration of 48 hours. A total of two chemical exposures are administered in 24-hour intervals during the 48-hour differentiation period. At the assay termination point, cells are fixed and stained with a fluorescent dye demarcating the nucleus. High-content imaging is used to acquire brightfield and fluorescent channel images across 5 fields per well. Cell identification and mean biomarker fluorescence intensities are calculated with image analysis software to determine the total cell counts for viability assessment and the biomarker expression frequency for each lineage-dependent assay. A typical experimental design tests a 10-point concentration series (1 nM - 200 uM) for 28 compounds in single technical replicate. Assay plate controls include non-differentiated pluripotent cells (baseline control), lineage-specific differentiated cells (differentiation control), and DMSO solvent exposed differentiated cells (solvent control). Experiments typically comprise a minimum of four experimental replicates (n=4).
# [2] = CCTE_Deisenroth_DEVTOX-GLR_Endo_CellCount: Viability Assessment in CCTE's DevTox GLR-Endo Assay, Deisenroth Lab (AID 2284420)
# Procedure, shortened: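 Human pluripotent RUES2-GLR line; 24 h pre-seed; 48 h endoderm-directed differentiation; 2 doses, q24h; 10 conc., 1 nM - 200 uM; fix + nuclear dye; 5 fields/well imaged; readout = nuclei count, % change vs 0.2% DMSO; n=4.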
# [3] = test system: SRY-box transcription factor 17 (SOX17) Protein Expression, Deisenroth Lab, SOX17 (gene 64321); assay: CCTE_Deisenroth_DEVTOX-GLR_Pluri_SOX17: CCTE's DevTox GLR-Pluri Assay Evaluation of SRY-box transcription factor 17 (SOX17) Protein Expression, Deisenroth Lab (AID 2284427; active = hit-call score of the fitted dose curve at least 0.9, where 1 is the maximum)
# Procedure, shortened: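 Human RUES2-GLR pluripotent line; 24 h seeding, 48 h defined-media differentiation, 2 doses q24h, 10 conc 1 nM - 200 uM. Fix, nuclear stain, image 5 fields/well. Endpoint = %SOX17+ minus 0.2% DMSO; n=4.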
# [4] = test system: SRY-box transcription factor 2 (SOX2) Protein Expression, Deisenroth Lab, SOX2 (gene 6657); assay: CCTE_Deisenroth_DEVTOX-GLR_Pluri_SOX2: CCTE's DevTox GLR-Pluri Assay Evaluation of SRY-box transcription factor 2 (SOX2) Protein Expression, Deisenroth Lab (AID 2284428)
# Procedure: CCTE_Deisenroth_DEVTOX-GLR_Pluri assay is a cell-based, multiplex-readout assay that uses RUES2-GLR, a human pluripotent cell line, with measurements taken at 48 hours after chemical dosing in a 384-well microplateCCTE_Deisenroth_DEVTOX-GLR_Pluri_SOX2 is 1 of 4 assay components calculated from the CCTE_Deisenroth_DEVTOX-GLR_Pluri assay and it measures an the percentage of cells in an pluripotent state. Using a type of inducible fluorescent protein reporter, gain-of-signal activity can be used to understand changes in gene expression with fluorescent microscopy. The percentage of SOX2+ cells are determined by calculating the number of SOX2+ cells divided by the cell count. To generalize the intended target to other relatable targets, this assay component is annotated to the transcription factor intended target family, where the subfamily is SRY-related HMG-box.Data from the assay component CCTE_Deisenroth_DEVTOX-GLR_Pluri_SOX2 was analyzed as 1 assay endpoint. The endpoint is the percent change in the SOX2+ cell population relative to the 0.2% DMSO control in the CCTE_Deisenroth_DEVTOX-GLR_Pluri assay. Furthermore, this assay endpoint can be referred to as a primary readout, because this assay has produced multiple assay endpoints where this one serves as a measure of […].
# as §1
# [5] = test system: Brachyury (BRA) Protein Expression, Deisenroth Lab, TBXT (gene 6862); assay: CCTE_Deisenroth_DEVTOX-GLR_Pluri_BRA: CCTE's DevTox GLR-Pluri Assay Evaluation of Brachyury (BRA) Protein Expression, Deisenroth Lab (AID 2284429; active = hit-call score of the fitted dose curve at least 0.9, where 1 is the maximum)
# Procedure, shortened: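 RUES2-GLR human pluripotent cells differentiated 48 hours with two chemical exposures 24 hours apart, 10-point series 1 nM–200 uM. Fixed, nuclear-stained, imaged; endpoint is percent BRA+ cells minus 0.2% DMSO control.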
# [6] = CCTE_Deisenroth_DEVTOX-GLR_Pluri_CellCount: Viability Assessment in CCTE's DevTox GLR-Pluri Assay Evaluation of Total Cell Counts, Deisenroth Lab (AID 2284430)
# Procedure, shortened: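 RUES2-GLR human pluripotent cells, seeded 24 h, then differentiated 48 h with two chemical exposures 24 h apart; 10-point series 1 nM - 200 uM. Fixed, nuclear-stained, imaged (5 fields/well); nuclei count as % change vs 0.2% DMSO.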
# TTR (gene 7276) = assay: CCTE_GLTED_hTTR_0.125uM: CCTE's human Transthyretin (hTTR) Inhibition Assay, with 0.125uM TTR, Great Lakes Toxicology and Ecology Division (GLTED) Lab (AID 2284431);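 note: hits lower the fluorescence signal relative to DMSO baseline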
# Procedure, shortened: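 Fluorescence (380 ex, 475 em) reported the ANSA probe remaining bound to 0.125uM human transthyretin. Chemicals were incubated with the protein for 2 hours; activity was scored as loss of signal against DMSO negative control.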
# [7] = CCTE_Padilla_ZF_Score.Any: CCTE's 144 Hour Post-fertilization zebrafish Assay Score for Any Mortality or Malformation, Padilla Lab (AID 2284416)
# Procedure, shortened: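 Wild-type zebrafish embryos with chorions, one per well in 10% Hanks' from 6–8 hpf, dosed in sealed plates at 26 C, 14:10 h light:dark; rinsed at 5 dpf; blinded scoring at 6 dpf for death or malformation, versus DMSO.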
smiles,measurement,setting,value
CC(=O)Nc1ccc(O)cc1,outcome,[1],inactive
same,outcome,[2],inactive
same,outcome,[3],inactive
same,outcome,[4],inactive
same,outcome,[5],inactive
same,outcome,[6],inactive
CCCCc1ccc2ccccc2c1S(=O)(=O)O,AC50,TTR (gene 7276),0.712 µM (active)
CN(CCO)S(=O)(=O)C(F)(F)C(F)(F)C(F)(F)C(F)(F)C(F)(F)C(F)(F)C(F)(F)C(F)(F)F,AC50,[7],9.78 µM (active)
NC(C(F)(F)F)C(F)(F)F,outcome,[7],inactive
CCCCCCc1ccc(N)cc1,AC50,TTR (gene 7276),9.58 µM (active)
CCC(C)c1ccccc1O (configuration not stated),AC50,TTR (gene 7276),22.4 µM (active)
O=C1OC(=O)C(F)(F)C1(F)F,outcome,[7],inactive
O=CC(F)(F)C(F)(F)C(F)(F)C(F)F,outcome,[7],inactive
COc1cc([N+](=O)[O-])ccc1N,AC50,TTR (gene 7276),14.9 µM (active)
OCC(F)(F)C(F)(F)C(F)(F)C(F)(F)C(F)(F)C(F)(F)C(F)(F)C(F)(F)C(F)(F)C(F)(F)C(F)(F)F,outcome,[7],inactive
O=C(O)C(F)(F)OC(F)(F)C(F)(F)OC(F)(F)C(F)(F)OC(F)(F)C(F)(F)C(F)(F)C(F)(F)F,AC50,[7],2.9 µM (active)
Cc1[nH]nc2c1N=C(c1ccccc1Cl)c1cc([N+](=O)[O-])ccc1N2,AC50,TTR (gene 7276),0.771 µM (active)
O=C(O)CCC(F)(F)C(F)(F)C(F)(F)C(F)(F)C(F)(F)F,AC50,[7],10 µM (active)
FC(F)(F)C1(F)C(F)(F)C(F)(F)C(F)(F)C1(F)F,outcome,[7],inactive
O=C(CC(=O)C(F)(F)C(F)(F)C(F)(F)F)c1cccs1,AC50,[7],3.55 µM (active)
O=C(O)CCC(F)(F)C(F)(F)C(F)(F)C(F)(F)C(F)(F)C(F)(F)F,AC50,[7],13.8 µM (active)
O=P(O)(O)CCC(F)(F)C(F)(F)C(F)(F)C(F)(F)C(F)(F)C(F)(F)C(F)(F)C(F)(F)F,AC50,[7],2.32 µM (active)
O=CC(F)(F)C(F)(F)C(F)(F)F,outcome,[7],inactive
COC(=O)C(F)(F)C(F)(F)C(F)(F)C(F)(F)C(F)(F)F,outcome,[7],inactive
CCCCCCCCCCCC(=O)O,AC50,TTR (gene 7276),3.05 µM (active)
O=C1NS(=O)(=O)c2ccccc21,outcome,[1],inactive
same,outcome,[2],inactive
same,outcome,[3],inactive
same,outcome,[4],inactive
same,outcome,[5],inactive
same,outcome,[6],inactive
FC(F)(F)N1C(F)(F)C(F)(F)OC(F)(F)C1(F)F,outcome,[7],inactive
FC(F)(F)C1(F)C(F)(F)C(F)(F)C(F)(F)C(F)(C(F)(F)F)C1(F)F (configuration not stated),outcome,[7],inactive
FC1(F)C=CC(F)(F)C1(F)F,outcome,[7],inactive
FCOC(C(F)(F)F)C(F)(F)F,outcome,[7],inactive
CCCCc1oc2ccccc2c1C(=O)c1cc(I)c(OCCN(CC)CC)c(I)c1,AC50,[1],14.2 µM (active)
same,AC50,[2],18.2 µM (active)
same,AC50,[3],21.4 µM (active)
same,AC50,[4],10.4 µM (active)
same,AC50,[5],6.42 µM (active)
same,AC50,[6],10.6 µM (active)
O=P(O)(O)CCC(F)(F)C(F)(F)C(F)(F)C(F)(F)C(F)(F)C(F)(F)F,AC50,[7],25.6 µM (active)
CN(Cc1cnc2nc(N)nc(N)c2n1)c1ccc(C(=O)N[C@@H](CCC(=O)O)C(=O)O)cc1,AC50,[1],0.329 µM (active)
same,AC50,[2],0.361 µM (active)
same,outcome,[3],inactive
same,AC50,[4],0.0314 µM (active)
same,outcome,[5],inactive
same,outcome,[6],inactive
FC(OC(F)(F)C(F)(F)C(F)(F)F)C(F)(F)F (configuration not stated),outcome,[7],inactive
C=CC(F)(F)C(F)(F)C(F)(F)C(F)(F)F,outcome,[7],inactive
O=C(OC(=O)C(F)(F)C(F)(F)F)C(F)(F)C(F)(F)F,outcome,[7],inactive
CN(C)CCOC(c1ccccc1)c1ccccc1,AC50,[1],46.8 µM (active)
same,AC50,[2],61.7 µM (active)
same,AC50,[3],36.2 µM (active)
same,AC50,[4],83.2 µM (active)
same,AC50,[5],19.8 µM (active)
same,outcome,[6],inactive
FC(F)=C(F)C(F)(F)C(F)(F)C(F)(F)C(F)F,outcome,[7],inactive
O=C(F)C(F)(F)C(F)(F)C(F)(F)C(=O)F,outcome,[7],inactive
C=CC(=O)OCCC(F)(F)C(F)(F)C(F)(F)C(F)(F)C(F)(F)C(F)(F)C(F)(F)C(F)(F)F,outcome,[7],inactive
O=C(c1ccccc1)c1ccccc1,AC50,TTR (gene 7276),21.3 µM (active)
CCCCCCCCCC=CCC1CC(=O)OC1=O (configuration not stated),AC50,TTR (gene 7276),7.87 µM (active)

# — PubChem BioAssay (EPA / NIEHS)
